Experiment [1] in a line: antimalarial activity against Dd2 strain (AID 2302;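 active = growth inhibition above 50% at the single 2 µM test dose, taken to imply half-maximal potency below 2 µM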;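 also: 0% = DMSO untreated growth and 100% = chloroquine plus artemisinin killed control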). The conditions noted are these: P. falciparum Dd2 in RBCs, LDH growth readout, 72 h; at 2 µM; stronger effect = higher value.
Experiment [2] in a line: HepG2 cytotoxicity, primary screen, cytotoxicity control for P. falciparum antimalarial project, cell-based, ATP luminescence (AID 2303;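 active = inhibition above 50%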;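 also: 0% = DMSO wells and 100% = digitonin-killed cells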). The conditions noted are these: HepG2 viability, 24-48 h, at 10 µM, stronger effect = higher value.
For experiment [3], the target named is L-lactate dehydrogenase (Plasmodium falciparum (isolate CDC / Honduras)) (UniProt Q27743). Put plainly: PfLDH activity inhibition – cell lysate, 3D7 strain, counter-screen for P. falciparum growth inhibition project (AID 2304).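 Also: 0% = vehicle and 100% = reference inhibitor.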 The conditions noted are these: P. falciparum 3D7 crude extract, LDH APAD/NBT absorbance; at 2 µM; stronger effect = higher value.
Chain of L-lactate dehydrogenase (Plasmodium falciparum (isolate CDC / Honduras)) (Q27743 whole entry, looked up): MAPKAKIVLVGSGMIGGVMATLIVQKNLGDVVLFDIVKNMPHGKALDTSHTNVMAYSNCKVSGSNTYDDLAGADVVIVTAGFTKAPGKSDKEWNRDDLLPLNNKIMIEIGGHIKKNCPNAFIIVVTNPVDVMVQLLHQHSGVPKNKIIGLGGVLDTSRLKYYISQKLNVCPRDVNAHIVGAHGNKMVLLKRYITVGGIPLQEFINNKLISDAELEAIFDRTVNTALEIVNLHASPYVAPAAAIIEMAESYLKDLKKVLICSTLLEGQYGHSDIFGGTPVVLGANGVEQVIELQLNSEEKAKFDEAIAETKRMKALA
Experiment [4] can be described thus: inhibition of 3D7 malaria parasite growth – strain 3D7 (AID 2306).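 Also: 0% = DMSO wells and 100% = chloroquine plus artemisinin control wells.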 The note with it: P. falciparum 3D7 erythrocytic growth, LDH absorbance, 72 h; at 2 µM; stronger effect = higher value.
The target of experiment [5] is Calcium-dependent protein kinase 1 (Plasmodium falciparum (isolate 3D7)) (UniProt P62344). Kind of experiment: PfCDPK1 kinase inhibitors, biochemical, TCAMS library (AID 1159585; cut-off not given, nearly all actives have IC50 up to about 0.98 µM;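 also: inhibitors leave more ATP so luminescence rises with inhibition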). The conditions noted are these: recombinant PfCDPK1, Kinase-Glo ATP depletion luminescence. In general terms: Kinase-Glo measures the ATP left after a reaction by luminescence.
Chain of Calcium-dependent protein kinase 1 (Plasmodium falciparum (isolate 3D7)) (P62344 whole entry, looked up): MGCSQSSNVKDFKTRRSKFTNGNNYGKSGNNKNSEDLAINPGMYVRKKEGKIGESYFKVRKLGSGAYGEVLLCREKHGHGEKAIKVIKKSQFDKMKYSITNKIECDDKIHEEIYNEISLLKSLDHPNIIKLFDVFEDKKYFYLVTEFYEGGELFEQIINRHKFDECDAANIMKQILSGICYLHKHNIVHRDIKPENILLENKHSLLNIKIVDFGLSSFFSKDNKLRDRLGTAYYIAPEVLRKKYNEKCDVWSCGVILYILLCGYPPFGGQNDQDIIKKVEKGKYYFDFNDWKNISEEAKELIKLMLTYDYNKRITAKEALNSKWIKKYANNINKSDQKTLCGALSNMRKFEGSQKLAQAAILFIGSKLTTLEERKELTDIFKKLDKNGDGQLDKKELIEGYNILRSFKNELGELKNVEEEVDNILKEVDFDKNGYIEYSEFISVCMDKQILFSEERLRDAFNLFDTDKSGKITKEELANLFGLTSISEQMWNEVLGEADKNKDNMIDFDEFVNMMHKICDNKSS
Experiment [6] concerns the target Plasmodium falciparum protein kinase 6 (PK6, PF3D7_1337100) (UniProt Q8IDW1). Kind of experiment: PfPK6 kinase inhibitors, biochemical, TCAMS library (AID 1159586). The conditions noted are these: recombinant PfPK6, Kinase-Glo ATP depletion luminescence.
Experiment [7] deals with Protein kinase 7 (PK7), Plasmodium falciparum 3D7 (PF3D7_0213400) (UniProt Q7YTF7). Put plainly: inhibition of Plasmodium PK7 catalytic activity – biochemical, TCAMS antimalarial set, Kinase-Glo luminescence (AID 1159587). The conditions noted are these: recombinant PfPK7, Kinase-Glo ATP depletion luminescence.
Chain of Protein kinase 7 (PK7), Plasmodium falciparum 3D7 (PF3D7_0213400) (Q7YTF7 1-343): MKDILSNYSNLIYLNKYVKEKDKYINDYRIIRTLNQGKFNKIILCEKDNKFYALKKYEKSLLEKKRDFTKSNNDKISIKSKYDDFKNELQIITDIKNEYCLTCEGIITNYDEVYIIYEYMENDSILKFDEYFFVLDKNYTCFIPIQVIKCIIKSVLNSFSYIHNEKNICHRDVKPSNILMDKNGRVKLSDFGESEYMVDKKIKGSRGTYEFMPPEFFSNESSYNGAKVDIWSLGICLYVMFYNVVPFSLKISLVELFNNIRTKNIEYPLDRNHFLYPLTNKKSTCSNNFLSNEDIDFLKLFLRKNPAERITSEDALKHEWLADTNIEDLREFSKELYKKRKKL
The target of experiment [8] is Calcium-dependent protein kinase 4 (Plasmodium falciparum (isolate 3D7)) (UniProt Q8IBS5). Kind of experiment: PfCDPK4 kinase inhibitors, biochemical, TCAMS library (AID 1159588; cut-off not given, nearly all actives have IC50 up to about 0.91 µM). The conditions noted are these: recombinant PfCDPK4, Kinase-Glo ATP depletion luminescence.
Chain of Calcium-dependent protein kinase 4 (Plasmodium falciparum (isolate 3D7)) (Q8IBS5 whole entry, looked up): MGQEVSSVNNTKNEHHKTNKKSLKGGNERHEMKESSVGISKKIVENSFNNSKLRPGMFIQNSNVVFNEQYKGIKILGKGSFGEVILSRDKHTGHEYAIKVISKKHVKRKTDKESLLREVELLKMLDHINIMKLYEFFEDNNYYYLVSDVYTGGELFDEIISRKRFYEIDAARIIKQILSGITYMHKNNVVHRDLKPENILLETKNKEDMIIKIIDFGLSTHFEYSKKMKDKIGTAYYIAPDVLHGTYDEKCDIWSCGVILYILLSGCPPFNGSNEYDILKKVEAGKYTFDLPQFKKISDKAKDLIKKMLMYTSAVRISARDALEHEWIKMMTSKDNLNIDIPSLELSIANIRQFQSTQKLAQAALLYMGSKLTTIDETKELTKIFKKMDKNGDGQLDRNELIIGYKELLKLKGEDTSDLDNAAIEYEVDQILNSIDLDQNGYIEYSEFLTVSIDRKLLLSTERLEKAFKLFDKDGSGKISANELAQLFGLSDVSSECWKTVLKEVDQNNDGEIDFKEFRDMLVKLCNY

The record followed here is PubChem BioAssay.

Unmarked numbers belong to inactive results. For part of these data: Results with a measured potency or affinity are listed apart. Active and inactive are the calls of the source. Unless noted, no rule for the calls is given here.

Chain of Plasmodium falciparum protein kinase 6 (PK6, PF3D7_1337100) (Q8IDW1 1-305): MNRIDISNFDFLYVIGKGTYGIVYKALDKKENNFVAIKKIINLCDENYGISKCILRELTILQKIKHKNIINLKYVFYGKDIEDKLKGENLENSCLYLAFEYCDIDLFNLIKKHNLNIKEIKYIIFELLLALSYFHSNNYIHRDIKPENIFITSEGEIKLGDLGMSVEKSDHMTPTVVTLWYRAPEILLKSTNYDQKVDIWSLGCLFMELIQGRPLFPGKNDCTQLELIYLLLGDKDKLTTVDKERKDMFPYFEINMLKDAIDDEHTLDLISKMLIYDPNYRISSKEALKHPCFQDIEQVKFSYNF

As a reminder, the inhibition is the change of the read-out against control, counted positive when it falls. Take `CN(C)c1ccc(NC2=NC(C)(C)N=C(N)N2)cc1`: the figures for the growth inhibition in experiment [1] and in experiment [4] were 5% and 95% (active), respectively. Also, the inhibition in experiment [2] was -1%; in experiment [3] it was -4%. The outcome in experiment [5], in experiment [6], in experiment [7] and in experiment [8] was inactive.

Turning to `O=C(Nc1ccc(Cl)cc1)c1cccc2[nH]c(C(F)(F)F)nc12`, the growth inhibition in experiment [1] was 98% (active); in experiment [4], 93% (active). The values for the inhibition in experiment [2] and in experiment [3] were 84% (active) and -6%, respectively. The result in experiment [5], in experiment [6], in experiment [7] and in experiment [8] was inactive.

As for `Cc1cc(-c2cccc(CNCc3ccccc3)c2)ccc1S(=O)(=O)NCCN1CCCC1`, the figures for the growth inhibition in experiment [1] and in experiment [4] were 58% (active) and 98% (active), respectively. Further, the inhibition in experiment [2] was 40%; in experiment [3] it was 1%. Also, the result in experiment [5], in experiment [6], in experiment [7] and in experiment [8] was inactive.

`CN1CCC[C@H]1COc1ccc(CN2CC[C@H](NC(=O)c3ccc(Cl)c(Cl)c3)C2)cc1Cl`: the growth inhibition in experiment [1] is 44%; in experiment [4], 97% (active). The inhibition is 53% (active) in experiment [2] and -2% in experiment [3]. Further, the result in experiment [5], in experiment [6], in experiment [7] and in experiment [8] was inactive.

Take `O=C(NC1CCCCC1)N(Cc1ccc(-c2cccc(CNC3CCCC3)c2)cc1)C1CCN(Cc2ccccc2)CC1`: the values for the growth inhibition in experiment [1] and in experiment [4] were 59% (active) and 95% (active), respectively. Further, the inhibition in experiment [2] is 52% (active); in experiment [3], 3%. For the same molecule, the outcome in experiment [5], in experiment [6], in experiment [7] and in experiment [8] was inactive.

`Cc1cccc2[nH]c(-c3ccc(-c4cccc(CNCCN5CCNCC5)c4)cc3)nc12`: the growth inhibition in experiment [1] was 2%; in experiment [4] it was 85% (active). Moreover, the inhibition was 9% in experiment [2] and 1% in experiment [3]. The outcome in experiment [5], in experiment [6], in experiment [7] and in experiment [8] was inactive.

Turning to `CCCCc1cc(NCc2ccncc2)nc(Nc2ccc(C)cc2)n1`, the growth inhibition in experiment [1] was 59% (active); in experiment [4], 101% (active). Moreover, the inhibition in experiment [2] is 7%; in experiment [3], -4%. In addition, the outcome in experiment [5], in experiment [6], in experiment [7] and in experiment [8] was inactive.

For `CC(=O)Nc1ccc2[nH]cc(C3CCN(CC4CCN(C(=O)/C=C/c5ccc(Cl)c(Cl)c5)CC4)CC3)c2n1`, the growth inhibition in experiment [1] is 99% (active); in experiment [4] it was 100% (active). In addition, the inhibition was 21% in experiment [2] and -2% in experiment [3]. Further, the result in experiment [5], in experiment [6], in experiment [7] and in experiment [8] was inactive.

With `CN(C)c1ccc2c(c1)Sc1cc(N(C)C)ccc1N2C(=O)c1cccc(C(=O)O)c1`, the growth inhibition is 73% (active) in experiment [1] and 99% (active) in experiment [4]. Moreover, the inhibition in experiment [2] was 8%; in experiment [3] it was -3%. Also, the result in experiment [5], in experiment [6], in experiment [7] and in experiment [8] was inactive.

For `Cc1cc(NC(=O)NCCN2CCC(NC(=O)c3ccc(F)cc3)CC2)c2ccccc2n1`, the growth inhibition was 76% (active) in experiment [1] and 99% (active) in experiment [4]. Further, the results for the inhibition in experiment [2] and in experiment [3] were -6% and -2%, respectively. Further, the result in experiment [5], in experiment [6], in experiment [7] and in experiment [8] was inactive.

As to `COc1cc(F)c2nccc([C@@H](O)CN3CC[C@@H](NC(=O)OCc4ccccc4)[C@@H](F)C3)c2c1`, the growth inhibition is 100% (active) in experiment [1] and 99% (active) in experiment [4]. Besides, the figures for the inhibition in experiment [2] and in experiment [3] were 44% and 2%, respectively. Also, the outcome in experiment [5], in experiment [6], in experiment [7] and in experiment [8] was inactive.

For the molecule `COc1ccc2nc(-c3ccccc3)cc(NN=Cc3ccc([N+](=O)[O-])o3)c2c1`, the results for the growth inhibition in experiment [1] and in experiment [4] were 99% (active) and 100% (active), respectively. For the same molecule, the inhibition in experiment [2] is 90% (active); in experiment [3] it was -7%. Besides, the outcome in experiment [5], in experiment [6], in experiment [7] and in experiment [8] was inactive.

Consider `CCCC1(NC[C@@H](O)[C@H](Cc2ccccc2)NC(=O)c2cc(NCC)cc(N3CCCCS3(=O)=O)c2)CCC1`, for which the growth inhibition in experiment [1] is 86% (active); in experiment [4], 100% (active). The inhibition in experiment [2] was -8%; in experiment [3] it was -1%. The outcome in experiment [5], in experiment [6], in experiment [7] and in experiment [8] was inactive.

With `COc1ccc(CNCc2ccc(-c3cccc(-c4nc5ccc(F)cc5[nH]4)c3)cc2)cc1`, the figures for the growth inhibition in experiment [1] and in experiment [4] were 94% (active) and 102% (active), respectively. For the same molecule, the inhibition in experiment [2] was 33%; in experiment [3] it was 3%. Moreover, the result in experiment [5], in experiment [6], in experiment [7] and in experiment [8] was inactive.

Consider `CCCCOC(=O)NCCCC[C@H](NC(=O)OC(C)(C)C)C(=O)N[C@H](C(=O)OC(c1ccccc1)c1ccccc1)[C@H]1O[C@@H](n2ccc(=O)[nH]c2=O)[C@@H]2OC(C)(C)O[C@@H]21`, for which the values for the growth inhibition in experiment [1] and in experiment [4] were 65% (active) and 87% (active), respectively. Also, the figures for the inhibition in experiment [2] and in experiment [3] were 7% and 4%, respectively. The outcome in experiment [5], in experiment [6], in experiment [7] and in experiment [8] was inactive.

On to `CN(CCCc1c[nH]c2ccccc12)CC1CCN(C(=O)/C=C/c2ccc(Cl)c(Cl)c2)CC1`, for which the growth inhibition in experiment [1] was 25%; in experiment [4], 99% (active). In addition, the inhibition is 37% in experiment [2] and -1% in experiment [3]. Moreover, the result in experiment [5], in experiment [6], in experiment [7] and in experiment [8] was inactive.

As for `COc1ccc(NC(=O)Nc2cc(C)nc3cccnc23)cc1Cn1ccnc1`, the values for the growth inhibition in experiment [1] and in experiment [4] were 41% and 100% (active), respectively. In addition, the inhibition in experiment [2] is 12%; in experiment [3] it was -3%. The outcome in experiment [5], in experiment [6], in experiment [7] and in experiment [8] was inactive.

With `CCOC(=O)c1c(CNc2ccncc2)n(C)c2cc(Br)c(OC(C)=O)cc12`, the results for the growth inhibition in experiment [1] and in experiment [4] were 93% (active) and 96% (active), respectively. For the same molecule, the inhibition in experiment [2] is -3%; in experiment [3], 5%. The result in experiment [5], in experiment [6], in experiment [7] and in experiment [8] was inactive.
